Results on 56 molecules are retold here after PubChem BioAssay AID1452 (National Center for Advancing Translational Sciences (NCATS), 2008).

Hit rate of the full screen: of about 150,000 compounds, about 190 (0.13%) were called active. Entries that show only a call come without a potency. Inconclusive results (about 2%) are left out. The call rests on the fitted dose curve; in most records, active means well fitted inhibition curve with a large enough effect; inconclusive means small, poorly fitted or top-dose-only effect; inactive means flat fitted curve, though single readings scatter. The full list was thinned out, with actives kept by preference.
Potency means the concentration at half of the fitted maximal effect.

Polyunsaturated fatty acid lipoxygenase ALOX12 (Homo sapiens), sequence (P18054 whole entry, looked up): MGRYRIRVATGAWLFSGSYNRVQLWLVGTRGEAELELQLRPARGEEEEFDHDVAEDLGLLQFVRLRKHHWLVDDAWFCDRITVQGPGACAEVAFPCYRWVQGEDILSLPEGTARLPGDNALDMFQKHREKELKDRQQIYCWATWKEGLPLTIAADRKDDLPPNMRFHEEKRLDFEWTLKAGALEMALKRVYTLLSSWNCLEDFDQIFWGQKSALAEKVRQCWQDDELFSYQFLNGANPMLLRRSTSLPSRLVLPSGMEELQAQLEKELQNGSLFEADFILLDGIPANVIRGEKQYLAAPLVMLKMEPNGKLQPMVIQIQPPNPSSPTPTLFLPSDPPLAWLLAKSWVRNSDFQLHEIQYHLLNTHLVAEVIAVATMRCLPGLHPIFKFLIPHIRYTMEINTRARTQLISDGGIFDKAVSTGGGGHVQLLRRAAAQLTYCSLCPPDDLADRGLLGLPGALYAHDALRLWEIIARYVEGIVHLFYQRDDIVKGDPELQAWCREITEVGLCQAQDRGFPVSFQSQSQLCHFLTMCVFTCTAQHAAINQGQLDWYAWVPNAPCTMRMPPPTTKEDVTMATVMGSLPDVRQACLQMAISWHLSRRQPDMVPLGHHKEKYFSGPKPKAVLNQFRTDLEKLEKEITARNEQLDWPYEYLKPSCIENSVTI

For the test, the target named is Polyunsaturated fatty acid lipoxygenase ALOX12 (Homo sapiens) (UniProt P18054). Description: qHTS Assay for Inhibitors of 12-hLO (12-human lipoxygenase). Further: nearly all actives have a fitted effect of over 55% in size. To be noted: purified 12-hLO, xylenol orange hydroperoxide absorbance; series mostly up to 57.1 µM. The text has this:
Assay Provider: Holman, T.R., University of California, Santa Cruz Screening Center PI: Austin, C.P. Screening Center: NIH Chemical Genomics Center [NCGC] Human lipoxygenase 12hLO is a member of the closely related lipoxygenase family of enzymes which catalyze the site-specific oxidation of arachidonic acid to various hormone precursor molecules and as such is a candidate for drug development in a variety of disease areas, such as cancer and inflammation. Inhibition of 12hLO activity was screened by utilizing arachidonic acid as a substrate. The extent of hydroperoxide product formation was measured by a secondary chromogenic reaction in which xylenol orange (XO, Sigma-Aldrich, cat. number 39,818-7) reacts with the ferric ions produced from the reaction between the hydroperoxide and ferrous ions. The Fe(III)-XO complex is characterized with red-shifted absorbance at 560 nm. A purified preparation of human 12hLO was supplied by Professor Ted Holman, University of California, Santa Cruz.
Assay Protocol: Buffer: 25 mM Hepes pH 7.0, 0.01% Triton X-100. Reagents/Controls: Buffer in columns 3 and 4 as negative control (no enzyme). Substrate solution: 40 uM arachidonic acid (Sigma-Aldrich, St. Louis, MO) final concentration dispensed throughout the plate. Enzyme: 150 nM 12hLO final concentration in columns 1, 2, 5-48. Column 1 is neutral (100% activity). Column 2 contained pin-transferred titration of NDGA (nordihidroguaiaretic acid, Sigma-Aldrich, N 5023, top concentration 20 mM in DMSO, then 1:3 dilution in duplicate). (Dilution factor: 23 nL into 4 uL.) Chromogenic detection reagent (divalent iron/xylenol orange, Fe-XO): 200 uM xylenol orange plus 300 uM ferrous ammonium sulfate prepared freshly in 50 mM sulfuric acid. Assay Steps: Three uL of enzyme were dispensed to 1536-well Greiner black clear bottom plates. Compounds and controls (23 nL) were transferred via Kalypsys PinTool. The plates were incubated for 15 min at room temperature, and then 1 uL of substrate solution was added to start the reaction. After room temperature incubation for 30 minutes, 4 uL of Fe-XO solution was added to each well and the plates were incubated for 30 min. The absorbance at 405 and 573 nm were measured using ViewLux (Perkin-Elmer) High-throughput CCD imager and absorbance protocol settings. The 573-to-405 absorbance ratio was used to compute reaction progress.
On the technique in general: Quantitative high-throughput screening tests each substance at several concentrations.
As to `O=C(CSc1ccccc1)Nc1nnc(/C=C/c2ccccc2)s1`, the activity change, negative = inhibition result is “inactive”.
On to `CCOC(=O)C1=C(N)N(c2ccc(C)cc2)C2=C(C(=O)CCC2)C1c1cccs1` (stereo unspecified), for which the activity change, negative = inhibition entry was “inactive”.
The same measure, in the same setting: next, `COc1ccc(-c2cc(C(F)(F)F)nc(SCC(=O)Nc3ccc4c(c3)OCO4)n2)cc1OC`: “inactive”; `Cc1ccnc(N2CCC(C(=O)NC3CCCCCC3)CC2)n1`: “inactive”; `COc1ccc(/C=C/C(=O)OCC(=O)Nc2cccc(Oc3ccccc3)c2)c(OC)c1`: “inactive”.
Turning to `COc1cc(NS(=O)(=O)c2ccc(N/C=C(\C=O)c3nc4cc(Cl)ccc4o3)cc2)nc(OC)n1`, the Potency is 15.8 µM (active).
Take `O=C(COC(=O)[C@H](Cc1ccccc1)NC(=O)c1cccs1)Nc1cc(F)ccc1F`: the activity change, negative = inhibition entry is “inactive”.
On the same count and under the same terms, the entry for `CC(C)(C)OC(=O)NCCCCC1=CC2=CC(=O)C(C)(OC(=O)c3cccs3)C(=O)C2=CO1` (stereo unspecified) is “inactive”.
Take `CC/C=C\C/C=C\C/C=C\C/C=C\C/C=C\C/C=C\CCC(=O)NC(C)C(=O)O` (stereo unspecified): the activity change, negative = inhibition result was “inactive”.
For the molecule `Cc1ccccc1-c1ccc(C(=O)O)s1`, the activity change, negative = inhibition was 1.22% [at 0.00818 µM] (inactive).
For the molecule `CC(=O)CCC(=O)c1ccc2ccccc2c1`, the activity change, negative = inhibition result is “inactive”.
On to `CCCCCCCC[C@@H](O)/C=C/C=C/C=C\[C@@H](O)CCCC(=O)O`, for which the activity change, negative = inhibition result was “inactive”.
Still for that read-out and setting: next, `Cc1nc2ccccc2c(=O)n1CCCn1ccnc1`: “inactive”.
For `Cc1cccc([C@H]2[C@@H]3C=CC[C@@H](C)[C@@H]3C(=O)N2Cc2ccccc2)c1`, the activity change, negative = inhibition was -6.11% [at 0.00818 µM] (inactive).
Still for that read-out and setting: the entry for `Cc1ccc(C)c(NC(=S)NNC(=O)c2csc(C)c2)c1` is “inactive”; for `Cc1ccccc1C(CC(=O)c1cccs1)C(C#N)C#N` (stereo unspecified) it is “inactive”; for `CCCCC/C=C\C[C@H](O)/C=C/C=C/C=C/[C@@H](O)CCCC(=O)O` it is “inactive”.
As for `CCOC(=O)C1=C(C)c2ccccc2OC1(C)C(=O)OCC` (stereo unspecified), the activity change, negative = inhibition is -0.153% [at 0.00818 µM] (inactive).
Same read-out and setting: the entry for `O=C(/C=C/c1ccc([N+](=O)[O-])cc1)NCCSCc1ccco1` is “inactive”.
The same measure, in the same setting: next, `CCc1nnc(NC(=O)CCN(c2ccc(C)cc2)S(=O)(=O)c2ccccc2)s1`: “inactive”.
On the same count and under the same terms, next, `CCCCC/C=C\C/C=C\CCCCCCCCCC(=O)NCC(=O)O`: “inactive”.
Consider `COC(=O)N1C(/C=C/C=C/c2ccc(OC)cc2)=Cc2ccccc2C1CC(C)=O` (stereo unspecified), for which the activity change, negative = inhibition was 1.56% [at 11.4 µM] (inactive).
On to `COCOc1cc(OC)ccc1C(=O)/C=C/c1ccc([N+](=O)[O-])cc1`, for which the activity change, negative = inhibition result is “inactive”.
Same read-out and setting: the entry for `CCN(/N=C/c1ccccc1)c1cc(=O)n(C)c(=O)[nH]1` is “inactive”; for `COc1ccc(-c2c(C)cc3oc(=O)cc(-c4ccccc4)c3c2C)cc1C=O` it is -1.15% [at 0.00818 µM] (inactive); for `Cc1cc2oc(=O)cc(-c3ccccc3)c2c(C)c1/C=C/c1ccc(F)cc1` it is -3.71% [at 0.00818 µM] (inactive).
As to `Cc1ccccc1NC(=S)Nc1cccc([N+](=O)[O-])c1`, the activity change, negative = inhibition result is “inactive”.
Take `CC(=O)c1c(C)[nH]c(C(=O)OCC(=O)Nc2cc(S(=O)(=O)N3CCCCC3)ccc2C)c1C`: the activity change, negative = inhibition result was “inactive”.
As to `Cc1ccc(S(=O)(=O)N2CCC(=O)N([C@H](COCc3ccccc3)Cc3ccccc3)CC2)cc1`, the activity change, negative = inhibition was 0.261% [at 0.00818 µM] (inactive).
On to `COC(=O)C1=C(C(=O)OC)[C@@H]2Nc3ccccc3[C@@]23C[C@@H](C(=O)OC)N(S(=O)(=O)c2ccc([N+](=O)[O-])cc2)C3=N1`, for which the activity change, negative = inhibition was -6.39% [at 11.4 µM] (inactive).
Take `COc1ccc(CCC(=O)OCC(=O)Nc2ccc(C)c(S(=O)(=O)N(C)C)c2)cc1`: the activity change, negative = inhibition entry was “inactive”.
For the molecule `COc1ccc(Cl)cc1NC(=O)CNc1ccccc1F`, the activity change, negative = inhibition entry is “inactive”.
For the molecule `COc1cc(NC(=O)COC(=O)CSc2ccc3ccccc3c2)c(C)cc1[N+](=O)[O-]`, the activity change, negative = inhibition entry was “inactive”.
Take `CC(=O)c1ccc2c(ccc3ccccc32)c1`: the activity change, negative = inhibition result is “inactive”.
On to `COC(=O)CCCC1=CC2=C(c3ccccc3)C(=O)C(C)(OC(=O)C3CCCC3)C(=O)C2=CN1c1ccc(OC)cc1` (stereo unspecified), for which the activity change, negative = inhibition is -9.71% [at 11.4 µM] (inactive).
Consider `Cc1c(/C=N/N2C(=O)C3C4C=CC(C4)C3C2=O)c2ccccc2n1C` (stereo unspecified), for which the activity change, negative = inhibition result was “inactive”.
The same measure, in the same setting: the entry for `COCC(C)n1c(C)cc(C(=O)CSc2cc(C)c3ccccc3n2)c1C` (stereo unspecified) is “inactive”; for `COc1ccc(-n2c(=S)[nH]c3sc4c(c3c2=O)CCc2ccccc2-4)cc1` it is “inactive”.
Consider `CC[C@@]12C=C(/C=C/c3ccccc3)[C@](CC)(C1)[C@H](c1ccccc1)CC2=O`, for which the activity change, negative = inhibition entry is “inactive”.
Same read-out and setting: next, `C/C(CC(=O)NC(C)(C)C)=N\NC(=O)c1ccco1`: “inactive”; `CCOC(=O)c1c(NC(=O)C(C)Sc2c[nH]c3ccccc23)sc2c1CCC2` (stereo unspecified): “inactive”; `CCCCCCCC1=Cc2ccc(F)cc2C(C(C(=O)OC)C(=O)OC)N1C(=O)OC` (stereo unspecified): 0.612% [at 11.4 µM] (inactive).
Same read-out and setting: next, `COc1ccc(C2NC(=S)NC3=C2CCc2ccccc23)cc1OC` (stereo unspecified): “inactive”.
On the same count and under the same terms, the figure for `Brc1ccc(C2=NCCC(c3ccccc3)O2)cc1` (stereo unspecified) is 0.263% [at 0.00818 µM] (inactive); for `Cc1ccc(C2=NN(C(=O)CSc3nc(N)cc(N)n3)C(c3ccco3)C2)cc1` (stereo unspecified) it is “inactive”.
Take `CC(Nc1oc(-c2ccccc2)nc1-c1ccccc1)c1ccccc1` (stereo unspecified): the activity change, negative = inhibition result was “inactive”.
As for `C=CC(=O)c1ccc2ccccc2c1`, the Potency is 2.51 µM (active).
On to `CCOc1ccc(-c2n[nH]c(=S)n2/N=C/c2cc3c(cc2[N+](=O)[O-])OCO3)cc1`, for which the activity change, negative = inhibition entry was “inactive”.
As for `CCOc1ccc2nc(C(=O)N3CCCC(C)C3)sc2c1` (stereo unspecified), the activity change, negative = inhibition entry is “inactive”.
Regarding `Cc1ccc(NC(=S)Nc2ncccc2C)c(C)c1`, the Potency is 17.8 µM (active).
For the molecule `Cc1ccc(NC(=O)Cn2nc(C)c3ccccc3c2=O)c(C)c1`, the activity change, negative = inhibition entry was “inactive”.
On to `Cc1cccc(N2CCN(C(=O)/C=C/c3ccco3)CC2)c1C`, for which the activity change, negative = inhibition entry is “inactive”.
In the case of `COC(=O)c1c(NC(=O)CN2C(=O)NC(CCc3ccccc3)C2=O)sc2c1CCCCC2` (stereo unspecified), the activity change, negative = inhibition entry was “inactive”.
For `Cc1ccc(S(=O)(=O)Nc2nc(C)cc(N/N=C/c3ccc(O)cc3)n2)cc1`, the activity change, negative = inhibition entry is “inactive”.
As to `C[C@H]1Cc2c(COc3ccccc3)nc3c(c2CO1)CN(C(=O)NCc1ccco1)CC3`, the activity change, negative = inhibition is 1.43% [at 11.4 µM] (inactive).
As to `C=CCN(c1ccc(C(=O)Nc2cc(C)cc(C)c2)cc1)S(C)(=O)=O`, the activity change, negative = inhibition result is “inactive”.
